Compound activity: PubChem BioAssay, several laboratories
Shown are actives, neighbours in structure and some others; about 3.8% of the full set was active somewhere.
NLRP3 yeast inh – inhibitors of NALP3 inflammasome in yeast | inhibition, % at 10 µM | Yeast reconstituted NLRP3/ASC/caspase-1, beta-gal luminescence, 24 h | AID 2825 | actives 0.39% (n = 330,000);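 active = inhibition of 50% or more; inactive = inhibition below 50%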
CR mimetic SO – lowers age-related superoxide in aged yeast cells; S. cerevisiae aged cells, superoxide DHE fluorescence; active compounds read low; superoxide response (% of plate mean), % at 10 µM; actives 0.18% (n = 330,000); AID 2690;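 active = superoxide response under a set limit, about three screen SD below normal, cut at about 65% in these data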;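 also: yeast aged for seven days with compound at 30 °C before DHE staining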
TIM10 inh – TIM10 yeast growth inhibition; S. cerevisiae TIM10 strain growth, BacTiter-Glo luminescence, 24 h; inhibition, % at 10 µM; actives 1.4% (n = 330,000); AID 463195;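 active = inhibition of 40% or more at the single tested concentration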;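 also: wild-type TIM10 isogenic control strain grown at permissive 25 °C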
tim23-1 inh – tim23-1 yeast growth inhibition; S. cerevisiae tim23-1 growth, BacTiter-Glo luminescence, 24 h; inhibition, % at 20 µM; actives 1.3% (n = 330,000);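 active = growth inhibition of the mutant yeast at or above 50%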;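 also: temperature-sensitive mutant grown at 25 °C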
tim10-1 inh – inhibits growth of tim10-1 mutant yeast; actives 2.2% (n = 330,000); S. cerevisiae tim10-1 ts strain growth, BacTiter-Glo, 24 h; inhibition, % at 20 µM;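 active = inhibition of at least 40%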;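 also: mutant grown at 25 °C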
tim10-1 confirm – confirmation of tim10-1 mutant yeast growth inhibitors | actives 56% (n = 7,400) | inhibition, % at 20 µM | S. cerevisiae tim10-1 ts strain growth, BacTiter-Glo, 24 h | shares compounds with tim10-1 inh;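 active = inhibition of yeast growth at or above a set limit in either of two repeat tests at 20 µM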;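 also: tim10-1 mutant grown at permissive 25 °C to find synthetic lethal compounds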
Large screens that a line does not name were inactive (follow-up assays come after a bar, where shown).

CCc1nn(C(C)C(=O)NC2CCCCCC2)c(=O)c2cc3occc3n12 (configuration not stated)	tim10-1 inh 41 | tim10-1 confirm inactive
Cc1ccnc2c1ccc1cccnc12	tim10-1 inh 42 (no result: CR mimetic SO) | tim10-1 confirm inactive
Cc1ccc(CN2CN(S(=O)(=O)c3cccs3)c3nc4ccccc4nc32)cc1	none
CC1CCCCC1NC(=O)NC(=O)CCl (configuration not stated)	tim10-1 inh 46.1 | tim10-1 confirm inactive
O=S(=O)(Nc1cc(S(=O)(=O)N2CCOCC2)ccc1NCC1CCCO1)c1ccccc1F (configuration not stated)	none
CC(=O)CCc1oc2ccc(C)cc2c1-c1ccc(C)o1	tim10-1 inh 46 | tim10-1 confirm 58
COc1cc(C(=O)NC(=S)Nc2ccc(Cl)cn2)cc(OC)c1OC	tim10-1 inh 42 | tim10-1 confirm inactive
CC(C)CCNC(=O)CN(Cc1ccccc1Cl)C(=O)CCC(=O)Nc1ccccn1	none
Cc1ccc(CS(=O)(=O)c2ncc(Cl)c(C(=O)Nc3nnc(C(C)C)s3)n2)cc1	none
O=C(Nc1nc(-c2ccco2)c(-c2ccco2)s1)c1ccc(F)cc1F	tim10-1 inh 40.2 (no result: CR mimetic SO) | tim10-1 confirm 43.3
Cc1ccc(-n2c(Cc3ccccc3)n[nH]c2=S)cc1	tim10-1 inh 40 | tim10-1 confirm inactive
CCOC(=O)c1c(CSc2ccc(C)cc2)oc2ccc(O)cc12	none | tim10-1 confirm inactive
Cc1cc(C(=O)CSc2nnc(-c3ccc(Cl)cc3)n2CC2CCCO2)c(C)n1C (configuration not stated)	tim10-1 inh 50 | tim10-1 confirm 35
Cc1occc1C(=O)N/N=C/C=C\c1ccccc1[N+](=O)[O-]	none
O=Cc1ccc2ccc3cccnc3c2n1	tim10-1 inh 42.3 | tim10-1 confirm inactive
CCOC(=O)C(Cc1ccccc1)NC(=O)CCc1nnc2ccc(N3CCCC3)nn12 (configuration not stated)	none
Cc1cc(NCc2ccccc2)n2ncc(-c3ccccc3)c2n1	none
O=C(Nc1ncc2c(n1)-c1ccccc1CC2)c1ccc(Cl)cc1	tim10-1 inh 47 | tim10-1 confirm 37
CCOC(=O)c1ccc(NC(=O)c2c(NC(=O)CCC(=O)O)sc3c2CCCCC3)cc1	tim10-1 inh 40 | tim10-1 confirm 31
O=[N+]([O-])c1cc(/C=N\O)ccc1Oc1ccc(F)cc1	tim10-1 inh 46 | tim10-1 confirm inactive
COC(=O)c1cc(Cl)cc(Cl)c1OS(=O)(=O)N(C)C	tim10-1 inh 41 | tim10-1 confirm inactive
Cc1ccc(/C=C2\C(=O)Nc3ccccc32)o1	none
CN(Cc1ccccc1)C(=O)CSc1nc2c(c(C(F)(F)F)n1)CCc1ccccc1-2	tim10-1 inh 44 | tim10-1 confirm inactive
O=S1(=O)CCOCCN1Cc1ccccc1	none
Cc1cc(NC(=O)c2noc3c2CCCC3)nn1Cc1ccc(Cl)cc1	tim10-1 inh 44.7 | tim10-1 confirm inactive
CCNCc1cc([N+](=O)[O-])ccc1OCC	none
COc1cc(-c2nnc(SCC(=O)OC3CCCCC3)o2)cc(OC)c1OC	none
CCC1=C/C(=C/c2sc3ccccc3[n+]2CC)CC(C)(C)C1	tim10-1 inh 42 | tim10-1 confirm 35
COc1cccc(NC(=O)c2ccccc2Oc2ccccc2)c1	none
CC(C)(C)OC(=O)N1CCC(c2c(C(=O)N3CCN(C(=O)c4ccco4)CC3)cnn2-c2ccc(F)cc2F)CC1	none
COc1ccc(-c2cc(=O)oc3cc(OC(=O)C4CCCCC4)c(Cl)cc23)cc1	tim10-1 inh 44.0 | tim10-1 confirm 36.1
Cc1ccc(C)c(NC(=O)CN(C)C(=O)c2ccc(Cl)nc2)c1	none
c1ccc(-c2nc3ccccn3c2-c2ccccc2)cc1	none
CCOC(=O)N1CCC(NC(=O)c2ccc3c(Cl)c4c(nc3c2)CCCC4)CC1	tim10-1 inh 40.9 | tim10-1 confirm inactive
Cc1cccc(OCC(=O)O/N=C(\N)Cc2cccs2)c1	none
O=c1c(Cl)c(N2CCN(c3ccc(F)cc3)CC2)cnn1C12CC3CC(CC(C3)C1)C2	tim10-1 inh 48.3 | tim10-1 confirm inactive
CC(C)CCN(C(=O)C1=COCCO1)c1c(N)n(Cc2ccccc2)c(=O)[nH]c1=O	none
CCCCN1C(=O)c2ccc(C(=O)Nc3ccccc3N3CCOCC3)cc2C1=O	tim10-1 inh 43 | tim10-1 confirm inactive
CCOc1ccc(N(CC)C(=O)c2cn(CC)c(=O)c3cc(OC)c(OC)cc23)cc1	none
CNC(=S)N/N=C(\C)c1ccc2c(c1)OCCO2	none
Cc1cc(C)nc(-n2nc(C)cc2Nc2ccccc2)n1	tim10-1 inh 41 | tim10-1 confirm inactive
Cc1ccc(S(=O)(=O)/N=C2\C=C(Nc3cccc(C(=O)O)c3)C(=O)c3ccccc32)c(C)c1	tim10-1 inh 43.7 | tim10-1 confirm inactive
COc1cccc(NC(=O)C2CCCO2)c1 (configuration not stated)	none
O=C(Nn1c(COc2ccccc2)nc2ccccc2c1=O)C(Cl)(Cl)Cl	tim10-1 inh 40.0 | tim10-1 confirm 32.5
COc1ccc(CSCC(=O)Nc2ccc(S(=O)(=O)N3CCCCCC3)cc2)cc1	tim10-1 inh 42.5 | tim10-1 confirm inactive
O=C(Oc1c(-c2ccccc2)c(=O)n2c3c(cccc13)CC2)c1ccco1	tim10-1 inh 46 | tim10-1 confirm inactive
CN(CCc1ccccn1)C1CC(=O)N(c2ccc(Cl)cc2)C1=O (configuration not stated)	tim10-1 inh 41 | tim10-1 confirm 34
COc1ccc(CN(CC2CCCO2)C(=O)c2cc3sccc3n2C)c(OC)c1 (configuration not stated)	tim10-1 inh 45.3 | tim10-1 confirm inactive
Cc1ccc2oc(-c3cccc(NC(=S)NC(=O)c4cccs4)c3)nc2c1	none
O=C(CSc1ncn[nH]1)c1ccc(OC(F)F)cc1	none
COc1ccc(CNC(=O)Cn2nc(C(F)(F)F)c3c2CCC3)cc1	tim10-1 inh 42 | tim10-1 confirm inactive
COc1cnc(-c2ccccn2)nc1Sc1ccc(C)cc1	tim10-1 inh 44 | tim10-1 confirm inactive
CC(=O)Nc1ccc(NC(=S)NC(=O)C2CC2)cc1	none
CCC(C(=O)c1ccc(O)cc1)c1ccccc1 (configuration not stated)	tim10-1 inh 46 | tim10-1 confirm inactive
COc1cc(-c2nnc(COC(=O)CSc3cc(C)c4ccccc4n3)o2)cc(OC)c1OC	tim10-1 inh 40 | tim10-1 confirm inactive
CCc1nc(N2CCN(S(C)(=O)=O)CC2)c2c3c(sc2n1)CCCC3	none
O=c1c2ccccc2oc2cc(NCCCN3CCOCC3)ccc12	tim10-1 inh 41.3 | tim10-1 confirm inactive
CC(C)(C)C(=O)NCCN1C(=O)S/C(=C\c2ccc([N+](=O)[O-])cc2)C1=O	tim10-1 inh 57 | tim10-1 confirm 44
Cc1ccc(OCC(=O)NNC(=O)C2CCCO2)c(C)c1 (configuration not stated)	none
